Data as given in the supplement of paper PMC9588786.
± gives the standard deviation of the averaged measurements.

Tested on: HT-1080
Test: relative cell viability with RSL3 co-treatment (fraction of control); higher = stronger protection from RSL3-induced ferroptosis (higher viability)
Details: 10 µM
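Note: viability read as CCK-8 absorbance at 450 nm in cells co-exposed to the GPX4 inhibitor RSL3, relative to a 0.01% DMSO vehicle control.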

Row | SMILES | relative cell viability
1 | CN1CCN(Cc2ccc(-c3cnc4[nH]cc(-c5ccc6[nH]ccc6c5)c4c3)cc2)CC1 | 0.497 ± 0.04
2 | CCN1CCN(Cc2ccc(Nc3ncc(F)c(-c4cc(F)c5nc(C)n(C(C)C)c5c4)n3)nc2)CC1 | 0.42 ± 0.026
3 | CN1CCN(c2ccc(C(=O)Nc3n[nH]c4ccc(Cc5cc(F)cc(F)c5)cc34)c(NC3CCOCC3)c2)CC1 [Entrectinib (RXDX-101)] | 0.537 ± 0.045
